Assay outcomes deposited in PubChem BioAssay by National Center for Advancing Translational Sciences (NCATS).
In the library only some 7.6% were active in any assay of this set; here they are far more common.
ERK AVP inh: inhibitors of vasopressin-stimulated ERK signaling pathway; HEK293-V1b, vasopressin-stimulated pERK AlphaScreen; Potency, µM (titrated, usually from 57.5 µM), without a hit: at the highest dose activity, negative = inhibition, hits mostly inhibitors; actives 0.99% (n = 72,000); note: % is set by controls: 0 for no effect and ±100 for the full control effect; nearly all actives have a fitted effect of over 55% in size
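Overnight-seeded V1b-HEK293 cells in 1% FBS got compound, then vasopressin (25 nM final, 5 min, 37C), then lysis buffer. AlphaScreen detection of phospho-ERK; activity normalized to basal and full-stimulation controls.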
CRE-bla Fsk: alters forskolin-stimulated CRE reporter signaling in CHO cells; actives 2.5% (n = 71,000); Potency, µM (doses to about 38.2 µM), inactives show at the top dose activity change, negative = inhibition, actives largely listed as activators; CHO CRE-bla reporter (cAMP response element driving beta-lactamase), forskolin EC10, beta-lactamase ratio; active = well fitted activation curve with a large enough effect in the signal ratio, with a control signal flat, not every such curve was filed as active; inconclusive = small, poorly fitted or top-dose-only effect, or effect the other way, or a change in a side signal; the % refers to the signal ratio; note: % of control where 0% means no effect
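Using CellSensor CRE-bla CHO cells in Opti-MEM with 0.5% dialyzed FBS, compounds were titrated with EC10 NKH 477 for 3 h at 37 °C. CCF4 ratio (460/530 nm) gave %Activity; AC50 derived.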
TSHR agonist: TSH receptor (human) agonism | Potency, µM (titrated, usually from 57.1 µM), for inactives: top-dose activation, actives largely listed as activators | actives 0.48% (n = 73,000) | P16473 | HEK293-CNG-TSHR cells (CNG channel as cAMP sensor), membrane potential dye, cAMP | AID 926; active = well fitted activation curve with a large enough effect in the main read-out, with a control signal flat, not every such curve was filed as active; inconclusive = small, poorly fitted or top-dose-only effect, or a change in a side signal; inactive = no such curve, though single readings can be large or run the other way; % of control where 0% means no effect;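 note: the control signal comes from parental cells without the receptor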
Target sequence (P16473 whole entry, looked up): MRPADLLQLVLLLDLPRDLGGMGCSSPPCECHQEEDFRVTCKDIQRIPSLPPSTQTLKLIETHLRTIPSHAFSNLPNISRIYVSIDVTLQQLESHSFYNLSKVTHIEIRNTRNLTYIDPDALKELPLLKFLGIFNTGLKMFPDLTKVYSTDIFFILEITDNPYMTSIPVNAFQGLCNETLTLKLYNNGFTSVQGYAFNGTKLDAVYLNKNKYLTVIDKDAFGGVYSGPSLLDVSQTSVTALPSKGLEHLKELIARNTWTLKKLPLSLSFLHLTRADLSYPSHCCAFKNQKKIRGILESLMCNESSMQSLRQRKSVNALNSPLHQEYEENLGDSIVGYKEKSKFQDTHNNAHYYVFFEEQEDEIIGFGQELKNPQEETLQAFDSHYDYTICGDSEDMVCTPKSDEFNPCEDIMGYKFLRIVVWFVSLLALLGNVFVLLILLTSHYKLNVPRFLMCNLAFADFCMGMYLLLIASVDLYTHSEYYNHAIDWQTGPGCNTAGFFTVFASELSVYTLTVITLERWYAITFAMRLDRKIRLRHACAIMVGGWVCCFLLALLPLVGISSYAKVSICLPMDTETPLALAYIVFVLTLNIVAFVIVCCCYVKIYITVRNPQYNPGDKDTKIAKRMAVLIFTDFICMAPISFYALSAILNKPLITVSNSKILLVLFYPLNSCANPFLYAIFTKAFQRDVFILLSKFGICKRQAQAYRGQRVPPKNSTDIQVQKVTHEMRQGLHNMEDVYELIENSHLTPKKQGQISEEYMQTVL
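HEK 293 cells stably expressing TSHR and a cAMP-gated CNG channel; parental CNG-only cells as counterscreen. Cells preloaded 60 min with membrane potential dye plus 100 uM RO 20-1724, then compound 30 min; fluorescence read at 590 nm.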
Tau fil binding: binds recombinant human tau filaments. AID 596. P10636. Potency, µM (highest dose often 57.1 µM), for inactives: top-dose activity change, negative = inhibition. recombinant tau filaments, thioflavin S fluorescence, 15 h; filaments grown with octadecylsulfate alongside compound. actives 2% (n = 71,000);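 note: % is set by controls: 0 for no effect and ±100 for the full control effect; actives lower thioflavin S fluorescence by blocking filaments or displacing dye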
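Read-out: ThS fluorescence, 450 nm excitation/510 nm emission; lower signal marks blocked filament formation or displaced dye. Tau at 1 uM with 30 uM ODS, 10 uM ThS, 5 mM DTT, 100 mM NaCl, 10 mM HEPES pH 7.4; 15 h, 37 C.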
HEK293 cAMP cs: counter-screen for TSHR agonists: cAMP increase in parental HEK293 | Potency, µM (doses to about 57.1 µM), for inactives: at the top dose activation, actives largely listed as activators | actives 2.5% (n = 73,000) | parental HEK293 CNG cAMP sensor, membrane potential fluorescence; note: % of control where 0% means no effect; nearly all actives have a fitted effect of over 55% in size
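Parental HEK 293 cells stably expressing a modified CNG channel (no TSHR) report cAMP rise as membrane depolarization. Membrane potential dye with 100 uM RO 20-1724 was loaded for 60 min at room temperature, then compound added for 30 min; fluorescence read at 590 nm.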
* hit, by the source's call; i = inactive; ? = inconclusive; / = not tested or not shown; [ ] = dose if it differs, or a comment. Unless noted, calls come from the whole dose curve; as a rule, active = well fitted curve in the direction sought with a large enough effect; inconclusive = small, poorly fitted or top-dose-only effect, or another doubt; inactive = no such curve, though single readings can be large; an effect the other way counts as inactive or inconclusive. Potency is the fitted concentration of half-maximal effect.

SMILES	ERK AVP inh	CRE-bla Fsk	TSHR agonist	Tau fil binding	HEK293 cAMP cs
COC(=O)C1=C(C)N(Cc2ccccc2)[C@]23O[C@](C(=O)OC)(C(=O)N2C1c1ccccc1)C(C(=O)OC)C3C(=O)OC (stereo not given in full)	2.2%[11.5 µM]	/	-2.0%[11.4 µM]	/	-2.7%[11.4 µM]
C=CC[C@@H]1C=C[C@@H](O/N=C\[C@@H](OC)[C@H](C)/C=C\CC(=O)OC)[C@@H](CO)O1	7.8%[11.5 µM]	/	6.4%[11.4 µM]	/	-3.6%[11.4 µM]
CO[C@@H]1COC(=O)[C@H](COCc2ccccc2)NC(=O)C/C=C\[C@@H](C)[C@H](OC)COC(=O)[C@H](COCc2ccccc2)NC(=O)C/C=C\[C@H]1C	14.9%[11.5 µM]	/	0.9%[11.4 µM]	/	3.0%[11.4 µM]
O=C(Nc1ccc(O)cc1)C1CC=CCC1 (stereo not given)	2.5%	?	0.0%	12.6µM*	7.0%
CN1CCC(CNC(=O)c2ccc(Cc3nc4ccccc4[nH]3)cc2)CC1	/	/	9.0%	/	-20.9%
COc1ccccc1CN1CCC2(CC1)CCN(C(=O)c1csnn1)CC2	-3.0%	-5.6%	1.9%	5.1%	4.9%
CCCCCn1c(=NC(C)=O)c(C#N)cc2c(=O)n3cccc(C)c3nc21	-7.2%	3.98µM*	-27.6%	-21.5%	-24.4%
CCOC(=O)CCN1CCN(C(=O)c2ccc(-n3c(=O)c(=O)[nH]c4ccccc43)cc2)CC1	/	/	-1.5%	/	-3.7%
Nc1cc(N)cc(-c2nc3ccccc3[nH]2)c1	9.5%	-8.3%	-0.4%	6.31µM*	4.6%
C1CCC(Nc2nnnn2C2CCCCC2)CC1	-22.0%	5.6%	?	-13.4%	?
COc1ccc(-c2csc(N(CC3CCCO3)C(=O)c3cccs3)n2)cc1 (stereo not given)	-7.0%	9.3%	?	9.6%	15.8µM*
CCN(C(=O)N(CC)c1ccccc1)c1ccccc1	0.2%	-0.8%	?	-16.5%	15.8µM*
COc1ccccc1CN(C(=O)c1ccco1)C(C(=O)NC1CCCC1)c1ccncc1 (stereo not given)	7.0%	-3.8%	?	0.0%	?
COc1cccc(OCCSc2nnc3sc4ccccc4n23)c1	-0.4%	14.7%	?	13.6%	15.8µM*
COc1ccccc1-c1ccc2ncnc(NCCN3CCOCC3)c2c1	1.9%	?	14.5%	-14.7%	21.4%
COc1cccc(-n2c(SCC(N)=O)nc3c([nH]c4ccccc43)c2=O)c1	?	21.8%	3.2%[11.4 µM]	-6.9%	2.7%
CCCn1c(N2CCN(C(=O)N3CCCCC3)CC2)nc2ccccc21	-18.3%	-8.8%	1.3%	-13.4%	16.7%
O[C@@](CCN1CCCCC1)(c1ccccc1)C1CCCCC1	-3.1%[25.7 µM]	-10.3%[17.1 µM]	?	-16.5%[25.6 µM]	32.1%[25.6 µM]
CCn1cc(C(=O)OCc2ccccc2)c(=O)c2ccc(C)nc21	?	12.6µM*	/	35.9%	8.2%
CCCc1cc2c(n1Cc1ccc(OC)cc1)C(C)C1CN(C(=O)c3ccccc3)C(C)(C(=O)OC)C21 (stereo not given)	1.6%	-22.7%	4.7%	5.7%	29.8%
CC(N=Cc1cccc(O)c1O)c1ccccc1 (stereo not given)	-16.9%	-16.9%	-8.3%	12.6µM*	-1.7%
CCOC(=O)c1[nH]c2c(c1C)C(=O)CC(c1ccc(OC)c(OC)c1)C2 (stereo not given)	18.1%	9.9%	2.7%	4.5%	3.2%
Cc1cccc(CNc2ncnc3ccc(-c4ccc(C(=O)N(C)C)cc4)cc23)c1	20µM*	?	28.3%	18.5%	-25.3%
COc1ccc(-c2noc(-c3ccccc3-c3ccccc3)n2)cc1OC	1.7%	7.94µM*	17.9%	4.1%	24.6%
C=C1C[C@@]23C[C@]1(O)CC[C@@H]2[C@]12C=C[C@@H](O)[C@](C)(C(=O)O1)[C@H]2[C@H]3C(=O)O	3.5%[25.7 µM]	5.2%[17.1 µM]	2.5%[25.6 µM]	-1.8%[25.6 µM]	22.4%[25.6 µM]
SMILES	ERK AVP inh	CRE-bla Fsk	TSHR agonist	Tau fil binding	HEK293 cAMP cs
COc1ccc2ccccc2c1C1CC(=O)N2CN(Cc3ccco3)CSC2=C1C#N (stereo not given)	-15.3%	?	?	7.94µM*	?
COc1ccc(-c2oc3cc(OC)ccc3c(=O)c2O)cc1	-1.5%	/	/	/	/
COc1ccc2[nH]cc(CCNc3ncncc3-c3ccc(C(=O)N(C)C)cc3)c2c1	-8.0%	10.2%	3.0%	-5.9%	6.3%
COc1ccc(CCn2c(-c3ccco3)nc3ccccc3c2=O)cc1OC	10µM*	?	?	3.5%[11.4 µM]	?
Cn1c(=O)c(-c2ccccc2)nc2cnc(Nc3ccccc3)nc21	-15.4%	?	1.4%	7.4%	6.7%
O=C(Nc1ccccc1)N1CCC2(CCNCC2)CC1	10.9%	-8.3%	-2.7%	-9.5%	-6.2%
CC(=O)[C@H](CC(C)C)NC(=O)[C@@H](CC(C)C)NC(=O)[C@H](CC(C)C)NC(=O)OCc1ccccc1	21.1%	?	?	?	25.1µM*
O=NC1=C(c2c(O)[nH]c3ccccc23)CCCC1	16.9%	0.7%	5.9%	-11.0%	13.5%
O=C(C[n+]1ccc2ccccc2c1)c1ccc2ccc3ccccc3c2c1	20.8%[11.5 µM]	-3.0%[7.6 µM]	8.1%[11.4 µM]	2µM*	0.3%[11.4 µM]
Cc1cc(Nc2ccccc2N2CCOCC2)n2ncnc2n1	-9.0%	?	22.4%	20µM*	12.1%
O[C@]1(c2ccccc2)c2ccccc2NC2=NCCN21	8.5%[11.5 µM]	4.1%[7.6 µM]	/	6.2%[11.4 µM]	1.8%[11.4 µM]
C=C(C)CSC1=C(C#N)C(c2ccccc2Cl)CC(=O)N1 (stereo not given)	20µM*	-7.5%	/	-6.0%	8.6%
O=C(c1ccncc1)N1CCN(C(=O)c2ccco2)CC1	-10.8%	-3.8%	/	9.0%	-0.5%
Cc1ccc(C)n1-n1c(C)nc2scc(-c3cccs3)c2c1=O	?	?	?	-12.4%	?
CCOC(=O)N1CCN(c2ccc(C(=O)c3cccc(F)c3)cc2)CC1	15.2%	-7.9%	?	-5.3%	20µM*
CCc1c(C)nc2ncnn2c1NCCc1ccc(OC)c(OC)c1	-26.2%	?	12.3%	-12.8%	16.4%
CNC(=O)c1cc2c(=O)n3cccc(C)c3nc2n(C(C)C)c1=N	-21.9%	10µM*	-4.7%	183.4%	-9.0%
CCCC/C=C/C(NC(=O)Oc1cccc(C(F)(F)F)c1)c1ccccc1 (stereo not given)	19.8%	-14.5%	?	13.8%	25.1µM*
COc1ccccc1NC(=O)c1cc(Cl)ccc1NC(=O)c1ccco1	-15.4%	11.0%	?	368.9%	25.1µM*
COc1ccc(Cc2nnc3n2N=C(c2cc4ccccc4o2)CS3)cc1OC	-0.9%	3.16µM*	?	31.6µM*	25.1µM*
COCCNc1nc(-c2ccc(N(C)C)cc2)nc2ccccc12	-2.6%	?	?	i	-63.2%
C/C(NC(=O)c1ccccc1)=C1/C(=O)CC2C1C2(C)C (stereo not given)	-0.2%	?	?	6.2%[11.4 µM]	3.98µM*
COc1ccnc(CS(=O)c2nc3ccc(OC(F)F)cc3[nH]2)c1OC (stereo not given)	17.3%	/	/	/	/
N#Cc1nc(N2CCCC2)nc(N2CCCC2)n1	?	?	16.8%[11.4 µM]	41.3%	21.1%
O=C(Nc1cccc(Cn2cccn2)c1)c1cc2c(s1)CCCC2	20µM*	?	/	39.8%	28.2%
CCc1cc2c(nc1CC)CCN(CC/C(C)=N/O[C@@H](C)CN1CCCCc3nc(C)c(C)cc31)C2	16.2%[11.5 µM]	/	6.4%[11.4 µM]	/	12.0%[11.4 µM]
